# Source: PMC5913336, “True equilibrium measurement of transcription factor-DNA binding affinities using automated polarization microscopy”
# Molecular target: Kr (Drosophila melanogaster, UniProt P07247 220-332)
# Assay: FP; 20 mM Tris-acetate pH 7.0, 50 "nM" NaCl as printed (probably mM), 0.01% Tween 20, 0.1 mM DTT; conventional titration
# Conditions: tags: N-GST (pGEX-6P-1, kept); dsDNA, one strand shown
# Kr, sequence (P07247 220-332): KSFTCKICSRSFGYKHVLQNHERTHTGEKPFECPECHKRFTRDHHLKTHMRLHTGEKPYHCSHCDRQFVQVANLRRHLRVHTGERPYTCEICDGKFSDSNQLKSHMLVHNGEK
Sequence,binding signal,Kd [nM]
TTGAGGGATTG,1.33 Kd / Kd of best base at the position,–
TTGAGGGATGA,1.78 Kd / Kd of best base at the position,–
TTCAGGGATTA,4.61 Kd / Kd of best base at the position,–
TTGAGGGACTA,3.27 Kd / Kd of best base at the position,–
TCGAGGGATTA,1.5 Kd / Kd of best base at the position,–
TTGAGGGAATA,4.25 Kd / Kd of best base at the position,–
TTGAGGGGTTA,1.22 Kd / Kd of best base at the position,–
ATGAGGGATTA,1.06 Kd / Kd of best base at the position,–
CTGAGGGATTA,1.7 Kd / Kd of best base at the position,–
TTGAGGGATCA,4.06 Kd / Kd of best base at the position,–
TAGAGGGATTA,1.67 Kd / Kd of best base at the position,–
TTGAGGTATTA,13.8 Kd / Kd of best base at the position,–
TTGAGGGTTTA,9.26 Kd / Kd of best base at the position,–
TTGAGGAATTA,2.59 Kd / Kd of best base at the position,–
TTAAGGGATTA,1.14 Kd / Kd of best base at the position,–
TTGAGAGATTA,15.7 Kd / Kd of best base at the position,–
TTGACGGATTA,2.29 Kd / Kd of best base at the position,–

Sequence,binding signal,Kd [nM]
TTTAGGGATTA,4.08 Kd / Kd of best base at the position,–
TTGCGGGATTA,12.2 Kd / Kd of best base at the position,–
TTGATGGATTA,4.9 Kd / Kd of best base at the position,–
TTGAGGGATTT,1.61 Kd / Kd of best base at the position,–
TTGAGGGATTA,–,~0.2
TTGAAGGATTA,1.22 Kd / Kd of best base at the position,–
TTGAGTGATTA,37.9 Kd / Kd of best base at the position,–
TTGAGCGATTA,27.9 Kd / Kd of best base at the position,–
TTGAGGGCTTA,2.19 Kd / Kd of best base at the position,–
TTGGGGGATTA,16.7 Kd / Kd of best base at the position,–
TTGAGGCATTA,267 Kd / Kd of best base at the position,–
GTGAGGGATTA,1.3 Kd / Kd of best base at the position,–
TGGAGGGATTA,1.3 Kd / Kd of best base at the position,–
TTGAGGGATAA,1.82 Kd / Kd of best base at the position,–
TTGAGGGATTC,2.58 Kd / Kd of best base at the position,–
TTGAGGGAGTA,2.01 Kd / Kd of best base at the position,–
TTGTGGGATTA,3.61 Kd / Kd of best base at the position,–
